# Compound activity: PubChem, several laboratories
# CR mimetic SO = yeast age-related superoxide inhibition as caloric restriction mimetic | superoxide response (% of plate mean), % at 10 µM | AID 2690 | S. cerevisiae aged cells, superoxide DHE fluorescence; active compounds read low | 0.18% of 330,000 active;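 active = superoxide response under a set limit, about three screen SD below normal, cut at about 65% in these data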;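 also: yeast aged for seven days with compound at 30 °C before DHE staining; 100% = average MFI of all compound-treated wells on the plate with controls excluded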
# dFosB act = enhances mouse delta FosB homodimer DNA binding | purified delta FosB, TAMRA-CDK5 oligo fluorescence polarization; percent of positive-control signal above neutral wells | activation, % at 25 µM | 0.99% of 340,000 active;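 active = mean activation above about 17%, with every replicate also reaching it, limit read from the data, passing the limit was not always enough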
# Target sequence (P13346 whole entry, looked up): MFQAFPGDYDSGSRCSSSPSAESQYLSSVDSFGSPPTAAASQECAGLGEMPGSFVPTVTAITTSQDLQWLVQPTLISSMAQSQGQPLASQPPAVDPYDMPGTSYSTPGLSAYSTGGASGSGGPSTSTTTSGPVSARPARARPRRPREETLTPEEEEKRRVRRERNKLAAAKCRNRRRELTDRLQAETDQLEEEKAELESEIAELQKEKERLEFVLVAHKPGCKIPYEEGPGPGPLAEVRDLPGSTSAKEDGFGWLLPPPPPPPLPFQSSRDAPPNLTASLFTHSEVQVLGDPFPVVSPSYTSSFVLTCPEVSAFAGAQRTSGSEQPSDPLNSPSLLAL
# NR3A LBD binder = modulators (binders) of human NR3A ligand-binding domain; Tm shift relative to glycine control, % at 25 µM; NR3A LBD differential scanning fluorimetry, Tm shift; 0% = protein alone, 100% = glycine-bound protein; 2.5% of 340,000 active; AID 1259313;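 active = melting temperature shift of at least 10% of the positive control shift, at one fixed dose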
# NALP1 inh = NALP1 inhibition; 0.61% of 280,000 active; inhibition, % at 10 µM; S. cerevisiae NALP1/ASC/caspase-1 growth, X-gal OD620, 72 h; in the data active = inhibition mostly above about 24%, no sharp cut-off; inactive = mostly below about 32%
# UBC13 polyUb = human UBC13 polyubiquitination inhibition. UBC13 polyubiquitin chain formation, TR-FRET. inhibition, % at 20 µM. 0.47% of 330,000 active; in the data active = inhibition above about 45%, passing the limit was not always enough
# Target sequence (P61088 whole entry, looked up): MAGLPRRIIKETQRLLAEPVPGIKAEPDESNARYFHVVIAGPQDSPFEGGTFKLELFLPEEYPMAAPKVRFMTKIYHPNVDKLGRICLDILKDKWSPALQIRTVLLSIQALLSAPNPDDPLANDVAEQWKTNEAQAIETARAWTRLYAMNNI
# CR mimetic CP = yeast aging superoxide inhibition, cherry pick confirmation; 1% of 850 active; shares compounds with CR mimetic SO; S. cerevisiae aging, superoxide DHE fluorescence; active compounds read low; superoxide response (% of plate), % at 10 µM;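 active = superoxide signal below 65% of the plate average of sample wells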;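 also: cells aged with compound for 7 days at 30 degrees C before staining; 100% equals mean DHE fluorescence of all compound wells on the plate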
# DHE counter = compound alters DHE oxidation or fluorescence in yeast | shares compounds with CR mimetic SO | S. cerevisiae BY4741, flow cytometry; active compounds read low | fluorescence response, % at 10 µM | 850 tested, under 10 active;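 active = fluorescence response below 15%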;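 also: percent of the mean fluorescence averaged over all compound wells on the plate; lower means stronger quenching of DHE signal or ROS scavenging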
# Starred values were filed as active, the others as inactive; . = no result given. Compounds with a hit are over-represented: about 4.3% of the library has one in this group of screens.
SMILES,CR mimetic SO,dFosB act,NR3A LBD binder,NALP1 inh,UBC13 polyUb,CR mimetic CP,DHE counter
N=c1sccn1CC(=O)Nc1ccc(SC(F)F)cc1,100.2,0.6,0.4,25.2,1.7,.,.
C=CCn1c(SCC(=O)Nc2ccc3c(c2)OCCO3)nnc1-c1ccco1,92.3,-2.6,0.3,-9.5,11.0,103.7,101.6
O=C(O)CCCC(=O)Nc1cccc(-c2nc3ccccc3[nH]2)c1,99.9,-4.1,0.2,17.8,4.0,.,.
CCOc1cc(C(=O)OCC(=O)Nc2ccc(SC(F)F)cc2)cc(OCC)c1OCC,39.4*,-5.1,-2.4,24.8,-5.8,105.1,101.7
CN1CCc2c(sc(N)c2C(=O)c2ccc(Cl)cc2)C1,95.6,-5.7,-0.3,-17.9,5.1,.,.
Cc1cccc(NS(=O)(=O)c2ccc3[nH]c(=O)[nH]c3c2)c1C,112.5,-5.9,-0.4,14.5,-5.5,.,.
COc1cccc(Sc2ccccc2/C=N/NC(N)=O)c1,94.8,7.3,-0.2,-12.9,5.6,.,.
CC(=O)c1ccc(N/N=C2/CCCNC2=O)cc1,62.8*,-1.3,-1.5,-10.3,-4.2,107.5,102.2
O=C1C(c2ccccc2)=[N+]([O-])c2ccccc21,57.4*,2.0,1.4,.,-75.5,80.6,94.9
c1ccc(-n2ncc3c(NCc4ccco4)ncnc32)cc1,87.5,-16.5,0.3,2.5,4.7,90.1,90.5
CC(C)Oc1ccc(S(=O)(=O)N2CCOCC2)cc1NC(=O)c1cccc(S(=O)(=O)N2CCCC2)c1,.,-8.9,0.5,.,.,.,.
CCOc1ccc2nc(NCCCNS(=O)(=O)c3ccccc3)c(C#N)cc2c1,64.7*,-12.9,-7.8,-4.8,1.9,99.8,92.3
Cc1ccc(-n2nc3ccc(NC(=O)/C=C/c4ccco4)cc3n2)cc1,54.5*,-6.6,23.8*,23.4,-9.1,102.0,95.4
Cc1sc2nc(CSCC(=O)Nc3ccc(Cl)cc3F)[nH]c(=O)c2c1C,.,-14.0,-1.2,.,0.0,.,.
Cc1ccccc1-c1nc(CS(=O)(=O)CC(=O)NCCCN2CC(C)CC(C)C2)c(C)o1 (configuration not stated),65.2*,-7.8,1.2,-2.7,1.3,93.9,90.3
COc1ccc(/C=N/Nc2nc3ccccc3o2)cc1O,93.5,-4.9,-3.6,-4.1,-10.5,.,.
Cc1ccc(CNC(=O)Cc2ccc(-n3c(=O)[nH]c4ccsc4c3=O)cc2)cc1,56.4*,-3.3,-2.9,32.0,1.9,107.7,100.5
COC(=O)CN(c1ccc(C)cc1)S(=O)(=O)c1ccc(F)cc1,49.9*,3.9,1.1,10.2,3.9,103.9,106.9
CCCCNc1ncnc2c1cnn2-c1ccccc1,109.5,2.0,0.1,17.9,16.6,104.7,108.0
COc1ccc(NC(=O)/C=C/c2ccc(OC)c(OC)c2)cn1,78.4,6.2,-17.0,1.7,-13.6,.,.
COC(=O)c1cccc(S(=O)(=O)N2CCCC2)c1,90.8,-1.2,-0.2,3.4,7.7,98.4,87.1
COCCn1c(C)cc(C(=O)CSc2nnnn2C2CCCC2)c1C,104.0,-4.1,0.5,.,0.6,.,.
COc1cccc(/C=N/NC(=O)c2ccc(=O)[nH]n2)c1O,92.1,-3.6,-0.4,-10.5,-8.9,.,.
CN(Cc1ccccc1)C(=O)CCC1CCN(S(C)(=O)=O)CC1,64.9*,-10.3,-2.3,2.7,-1.7,127.1,109.7
N#CCCN(Cc1ccccc1)C(=S)NC(=O)c1ccccc1,57.2*,-0.4,1.3,25.4,10.9,102.0,106.5
SMILES,CR mimetic SO,dFosB act,NR3A LBD binder,NALP1 inh,UBC13 polyUb,CR mimetic CP,DHE counter
Cc1ccc(S(=O)(=O)NCC(=O)NCC(=O)OCC(=O)N2CC(=O)Nc3ccccc32)cc1C,78.4,-10.2,-2.1,7.8,0.7,.,.
Cc1ccc(S(=O)(=O)NCCC(=O)N2CCCCCCC2)cc1,100.1,-4.6,-0.3,.,-1.9,.,.
C=C(C)c1cccc(C(C)(C)NC(=O)Nc2ccc(OC)nc2)c1,102.2,-4.5,-0.8,19.9,-14.9,.,.
COc1ccc(-c2sc3cc4c(cc3c2C#CCO)OCO4)cc1,63.0*,-4.9,-16.4,.,21.8,103.0,92.4
CCOc1ccccc1NC(=O)CNC(=O)CNC(=O)Cc1ccccc1,108.6,0.1,-2.7,2.9,3.5,.,.
O=C(CN1CCN(c2ccccn2)CC1)Nc1cccc(F)c1,100.6,-3.8,0.5,11.4,0.1,110.2,92.4
COc1ccc(NC(=O)CCn2c(=S)[nH]c3ccccc3c2=O)cc1,65.3*,7.7,-2.4,26.8,0.6,114.5,112.5
Cc1ccc(C(=O)SC2=NCCS2)cc1,57.8*,-1.3,-7.9,-2.0,6.0,101.5,109.8
CCOc1cccc(-c2nnc(SCC(=O)Nc3cccc(OC)c3)n2N)c1,.,-5.1,-0.8,10.0,.,104.3,99.8
COC(=O)c1ccc(Cl)c(NC(=O)CN(c2ccccc2)S(=O)(=O)c2ccc(OC)cc2)c1,90.9,-7.2,-22.1,31.3,10.9,.,.
CC(=O)O[C@H]1C[C@@H]2CC[C@@H]3[C@H](CC[C@@]4(C)[C@H]3C[C@H]([N+]3(C)CCCCC3)[C@@H]4OC(C)=O)[C@@]2(C)C[C@@H]1N1CCCCC1,92.3,.,.,.,10.6,102.8,90.8
O=C(NNC(=O)c1cc2ccccc2cc1O)c1cccs1,106.2,9.7,-3.6,-7.1,7.2,.,.
O=C(CN1CCN(c2ccccn2)CC1)Nc1cccc(Br)c1,101.8,-2.4,0.1,31.0,13.0,92.1,102.1
CC12CCC(=O)N1C(C(=O)N1CCN(c3cccc(Cl)c3)CC1)CS2 (configuration not stated),84.0,-0.6,2.6,.,5.3,.,.
COc1cc2[nH]c(=O)n(CCCCCC(=O)N3CCN(c4ccccc4)CC3)c(=O)c2cc1OC,64.2*,-4.7,0.6,0.5,-4.8,95.4,92.9
CCCCn1c(N)c(N(CC(C)C)C(=O)c2ccc(-c3ccc(C(C)=O)cc3)o2)c(=O)[nH]c1=O,64.8*,-1.4,2.8,.,-7.0,110.4,103.2
Cc1ccc(/C=N/NC(=O)c2nnn(-c3nonc3N)c2CN(C)C2CCCCC2)cc1,93.6,4.5,4.5,8.9,-2.4,.,.
O=C(NC1CC2CCCC(C1)N2C(=O)Nc1ccc(F)cc1)c1ccccc1 (configuration not stated),90.7,-1.9,-2.2,21.6,-5.7,.,.
Cc1cc(C)n2nc(-c3cccc(Br)c3)cc2n1,100.5,-20.2,0.4,23.8,18.4,102.9,94.0
COC(=O)COc1ccc(/C=N/NS(=O)(=O)c2ccccc2)cc1,103.0,1.4,-1.0,8.9,-7.1,.,.
Cc1cc(O)c(C(=O)Nc2cccc(Cl)c2)c(=O)n1C,102.5,9.0,0.3,12.1,7.9,.,.
Cn1c(=O)[nH]c(=O)c2c1nc(NCCN)n2CCOc1ccccc1,103.4,-3.3,0.7,21.0,-8.9,.,.
COc1cc(S(=O)(=O)N2CCN(Cc3cccs3)CC2)ccc1NC(C)=O,108.6,-6.6,1.4,.,-9.9,.,.
O=C(CCCOc1cccc(Br)c1)NCCOc1ccccc1,124.4,-8.6,0.2,10.9,-0.9,.,.
